Screens from PubChem BioAssay.
PPARg SRC3 recr: agonists of human PPARgamma SRC-3 coactivator recruitment; P37231; biochemical PPARgamma/SRC-3 coactivator recruitment assay; activation, % at 8 µM; 200,000 tested, 0.26% active; AID 731; in the data active means activation above about 23%;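 further: 0% = DMSO and 100% = reference agonist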
Target sequence (P37231 whole entry, looked up): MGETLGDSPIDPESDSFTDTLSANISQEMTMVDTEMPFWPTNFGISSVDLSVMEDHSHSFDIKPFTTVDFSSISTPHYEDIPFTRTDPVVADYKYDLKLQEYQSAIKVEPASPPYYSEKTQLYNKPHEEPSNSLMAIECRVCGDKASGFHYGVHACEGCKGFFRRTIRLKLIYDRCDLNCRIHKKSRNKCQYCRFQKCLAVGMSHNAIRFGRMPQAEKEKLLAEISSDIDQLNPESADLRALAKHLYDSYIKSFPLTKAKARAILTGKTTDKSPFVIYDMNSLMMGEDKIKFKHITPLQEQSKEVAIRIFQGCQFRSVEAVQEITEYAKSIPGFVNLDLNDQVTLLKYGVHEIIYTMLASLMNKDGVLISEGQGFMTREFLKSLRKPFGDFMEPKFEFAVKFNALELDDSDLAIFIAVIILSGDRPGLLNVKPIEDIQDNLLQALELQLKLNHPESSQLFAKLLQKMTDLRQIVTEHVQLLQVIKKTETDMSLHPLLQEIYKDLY
SRC1 TRFRET art: TR-FRET artefact, counter-screen to PPARgamma/SRC-1 agonist assay; TR-FRET detection artefact counter-screen, emission ratio; hits give high values; TR-FRET ratio at 8 µM; 99,000 tested, 0.34% active; in the data active means TR-FRET ratio above about 2300
TR-FRET SRC-2 ct: counter-screen for PPARgamma SRC-2 recruitment agonists: TR-FRET artefact; hits give high values; TR-FRET ratio at 8 µM; 200,000 tested, 0.4% active; AID 1049
PPARg SRC2 recr: PPARgamma-driven SRC-2 recruitment agonism; PPARgamma LBD-SRC-2 recruitment, biochemical; activation, % at 8 µM; 200,000 tested, 0.34% active; in the data active means activation above about 22%;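 further: 0% = vehicle and 100% = reference agonist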
SRC3 TRFRET art: flags TR-FRET format artefacts in PPARgamma SRC-3 recruitment agonist screen | TR-FRET artefact counter-screen, PPARgamma/SRC-3 format; hits give high values | TR-FRET ratio at 8 µM | 99,000 tested, 0.39% active | AID 1048
PPARg SRC1 recr: PPARgamma-driven SRC-1 recruitment agonism; P37231; PPARgamma-SRC-1 coactivator recruitment biochemical assay; activation, % at 8 µM; 200,000 tested, 0.41% active; AID 631; in the data active means activation above about 19%;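 further: 0% = DMSO and 100% = reference agonist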
PPARg SRC2 conf: confirmation of agonists of SRC-2 recruitment by human PPARgamma; biochemical SRC-2 recruitment by PPARgamma; activation, % at 8 µM; 790 tested, 52% active; AID 1297; shares compounds with PPARg SRC3 recr; in the data active means activation above about 22%;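 further: 0% = vehicle alone and 100% = reference agonist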
PPARg SRC1 conf: confirmation of agonists of SRC-1 recruitment by human PPARgamma | 790 tested, 43% active | activation, % at 8 µM | shares compounds with PPARg SRC3 recr | PPARgamma–SRC-1 coactivator recruitment biochemical assay; in the data active means activation above about 20%;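 further: 0% = vehicle wells and 100% = reference agonist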
PPARg SRC3 ag: confirmation of agonists of SRC-3 recruitment by human PPARgamma. shares compounds with PPARg SRC3 recr. biochemical PPARgamma-SRC-3 coactivator recruitment, agonist mode. activation, % at 8 µM. 790 tested, 29% active; in the data active means activation above about 24%;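 further: 0% = vehicle wells and 100% = reference agonist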
Starred values were filed as active, the others as inactive; . = no result given. Most compounds without a hit are left out; they make up all but 0.9% or so of the library. Unless noted, no stated cut-off is given here; in the data, active means TR-FRET ratio above about 2000; inactive means the rest.

SMILES | PPARg SRC3 recr | SRC1 TRFRET art | TR-FRET SRC-2 ct | PPARg SRC2 recr | SRC3 TRFRET art | PPARg SRC1 recr | PPARg SRC2 conf | PPARg SRC1 conf | PPARg SRC3 ag
O=C(Cc1sc(-c2ccccc2)nc1-c1ccccc1)Nc1ccc(Cl)cc1 | -1 | . | 1545 | -1 | . | 6 | . | . | .
Cc1ccc(C)c(-n2c3nc(=O)[nH]c(=O)c-3cc3cc([N+](=O)[O-])ccc32)c1 | 23* | 1662 | 1510 | -3 | 1545 | 13 | 11 | 13 | 21
CC(C)CN1C(=O)C(=Nc2cccnc2)c2ccccc21 | 2 | 1919 | 1614 | 6 | 1586 | 14 | . | . | .
CCn1c(SCC(=O)Nc2cc3oc4ccccc4c3cc2OC)nnc1-c1cccs1 | 12 | . | 1548 | 26* | . | 5 | 5 | 0 | 2
CCn1c2ccccc2c2cc(NC(=O)c3cc(OC)c(OC)c(OC)c3)ccc21 | 13 | . | 1668 | 6 | . | 8 | . | . | .
N#Cc1ccccc1NC(=O)CSc1nnc(-c2ccncc2)o1 | -1 | 1700 | 1406 | 2 | 1398 | -7 | . | . | .
Cn1c(=O)c2c(nc(SCC(=O)NCc3ccco3)n2C)n(C)c1=O | 4 | . | 1715 | 15 | . | 2 | . | . | .
Cc1onc(-c2c(F)cccc2Cl)c1C(=O)Nc1nnc(C2CC2)s1 | 7 | . | 1619 | 8 | . | 7 | . | . | .
COc1ccc(Cl)cc1NC(=O)CN1CCc2ccccc21 | -3 | 1833 | 1589 | 2 | 1510 | 6 | . | . | .
COc1nccc(-c2ccc(F)cc2)c1C#N | -6 | 1778 | 1417 | -4 | 1548 | 8 | . | . | .
O=C(Cc1cccs1)NCCSc1c(-c2ccc(Cl)cc2)[nH]c2ccccc12 | 54* | 3752* | 5424* | 20 | 7221* | 28* | 26* | 32* | 41*
C#CCNC(=O)C1=C[C@H](C2CCCCC2)C[C@H](OCc2ccc(CO)cc2)O1 | 2 | 1703 | 1615 | 15 | 1716 | 24* | 1 | 1 | 1
Cc1cc(C(=O)COC(=O)CNS(=O)(=O)c2ccc3ccccc3c2)c(C)n1-c1ccccc1 | 2 | 1884 | 1766 | 6 | 1624 | 3 | . | . | .
Cc1ccc(Cl)cc1-c1ccc(C=Nc2ccc(N3CCOCC3)cc2)o1 | 27* | 2713* | 2256* | 37* | 2494* | 33* | 47* | 34* | 28*
CN(Cc1ccccc1)CC(O)COc1ccc(CNCc2ccc(Cl)s2)cc1 (stereo not drawn) | -2 | 1347 | 1507 | -7 | 1490 | -3 | . | . | .
O=C(CCSc1nnc2ccc3ccccc3n12)Nc1ccc(F)cc1 | 33* | . | 1920 | 17 | . | 10 | 29* | 24* | 19
COC(=O)c1sc(-c2ccccc2)cc1NC(=O)C1CC1 | 21 | 2544* | 2243* | 30* | 2499* | 33* | 32* | 21* | 18
Oc1ccc(N=Cc2ccc(-c3cccs3)s2)cc1 | 24 | . | 1957 | 26* | . | 37* | 53* | 46* | 30*
N#CC(=C=[N-])C1=C(C#N)C(c2ccccc2F)C([n+]2ccccc2)C(O)(C2CC2)N1 (stereo not drawn) | 71* | . | 3792* | 75* | . | 32* | 12 | 9 | 10
Cc1ccc(CN2CCN(Cc3cnc(C)[nH]3)CC2CCO)cc1 (stereo not drawn) | 6 | 1902 | 1625 | 6 | 1608 | 2 | . | . | .
CCOC(=O)CSc1nnc(-c2cccs2)n1-c1ccccc1 | 6 | . | 1676 | 6 | . | 6 | . | . | .
COc1ccc([N+](=O)[O-])cc1N(CC(=O)Nc1ccccc1C(=O)NC(C)C)S(C)(=O)=O | 5 | 1665 | 1658 | 2 | 1651 | 1 | . | . | .
Fc1ccccc1CSc1ncnc2c1oc1ccccc12 | 51* | . | 2035* | 19 | . | 46* | 49* | 38* | 32*
O=C(NC(=S)NCC1CCCO1)C(c1ccccc1)c1ccccc1 (stereo not drawn) | 4 | 1739 | 1521 | -3 | 1663 | 8 | . | . | .
